Source: PubChem BioAssay AID1376 (SRMLSC, 2008)
“And” between values parts separate entries of the source, which are not always exact repeats. Identical values can stand only once. Out of some 220,000 compounds screened, about 530 (0.24%) were called active. The sample holds actives, similar compounds and a random draw of the others, so the mix is not that of the screen. Measured potencies and affinities stand elsewhere. A number with no mark means an inactive call. No stated cut-off is given here; in the data, active means inhibition above about 13%; inconclusive means no clear call, values can overlap the other calls; inactive means below that.

The compounds below were run against Bifunctional protein GlmU (Mycobacterium tuberculosis (strain ATCC 25618 / H37Rv)) (UniProt P9WMN3) (assay: inhibition of mycobacterial GlmU enzyme – biochemical, glucosamine-1-phosphate acetyltransferase (AID 1376;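 further: 0% = complete reaction with vehicle and 100% = reaction without substrate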)). Settings: M. tuberculosis GlmU acetyltransferase enzyme assay; stronger effect = higher value;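 tested at 30 µM in the primary screen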.
Chain of Bifunctional protein GlmU (Mycobacterium tuberculosis (strain ATCC 25618 / H37Rv)) (P9WMN3 whole entry, looked up): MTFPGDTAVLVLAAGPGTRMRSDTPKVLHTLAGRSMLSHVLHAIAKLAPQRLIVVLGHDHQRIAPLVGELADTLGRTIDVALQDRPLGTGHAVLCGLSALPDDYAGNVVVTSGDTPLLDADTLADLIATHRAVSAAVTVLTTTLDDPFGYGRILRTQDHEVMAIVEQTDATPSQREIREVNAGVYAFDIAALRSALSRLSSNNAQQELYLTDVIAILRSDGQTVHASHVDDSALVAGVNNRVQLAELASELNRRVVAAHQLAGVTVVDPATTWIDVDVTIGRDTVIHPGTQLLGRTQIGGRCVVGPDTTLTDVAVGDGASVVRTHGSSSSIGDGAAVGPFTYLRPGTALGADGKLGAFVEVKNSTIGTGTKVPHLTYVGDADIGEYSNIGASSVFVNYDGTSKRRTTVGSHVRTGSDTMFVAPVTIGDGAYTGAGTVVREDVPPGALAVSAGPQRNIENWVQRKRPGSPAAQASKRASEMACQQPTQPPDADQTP

For `Cc1cccc(NC(=O)C2CCCN(S(=O)(=O)c3cccc4cccnc34)C2)c1` (stereo not given), which inhibition is on record?
The inhibition was 1.23%.

How did the inhibition turn out when `COC(=O)c1c(NC(=O)c2nc3ccccc3s2)sc2c1CCN(C(C)=O)C2` was run?
The inhibition was -1.93%.

`COc1ccc(Cl)cc1NC(=O)NC(C)C` was tested. Which inhibition did it give?
The inhibition was -2.94%.

With `CC(=C\c1ccccc1)/C=C1/SC(=S)N(C(C(=O)O)C(C)C)C1=O` (stereo not given) as the compound, how does the inhibition read?
Its inhibition is 5.39%.

How did the inhibition turn out when `CCc1cc2c(SCC(=O)c3ccccc3)ncnc2s1` was run?
The inhibition was -3.16%.

For `CC(C)(C)OC(=O)N/N=C/c1c[nH]c2ccccc12`, which inhibition is on record?
Its inhibition is 2.23%.

For `Cc1nnc(SCC(=O)Nc2ccc(-c3nc4ccccc4s3)cc2)s1`, which inhibition is on record?
Its inhibition is 6.16%.

Which inhibition does the source give for `C=CCn1c(O)c(C=NCCN2CCOCC2)c(=O)[nH]c1=S` here?
Its inhibition is -1.69%.

With `CCC(C)(C)n1nnnc1CN1CCC(n2c(C)nc3cc(C(F)(F)F)ccc32)CC1` as the compound, how does the inhibition read?
The inhibition was 2.13%.

`O=C(NCc1ccc(F)cc1)c1ccc(CS(=O)(=O)Cc2ccc(F)cc2)o1` was tested. Which inhibition did it give?
Its inhibition is 0.32%.

How did the inhibition turn out when `CCOC(=O)c1[nH]c(=O)[nH]c1CN(Cc1ccco1)Cc1[nH]c(=O)[nH]c1C(=O)OCC` was run?
Its inhibition is 2.03%.

With `CCn1c(-c2ccccc2)ccc(C#N)c1=O` as the compound, how does the inhibition read?
The inhibition was 14.1% (active).

With `O=C1c2ccccc2C(=O)N1CC(=O)N1c2ccccc2Sc2ccccc21` as the compound, how does the inhibition read?
Its inhibition is -6.14%.

For `Cc1cc(C)c2c(=O)n(CC(=O)Nc3ccc(Br)c(C)c3)sc2n1`, which inhibition is on record?
Its inhibition is -1.95%.

For `O=[N+]([O-])c1c(N2CCN(CCO)CC2)nc2ccccn12`, which inhibition is on record?
The inhibition was 15.2% (active).

How did the inhibition turn out when `Cc1nnc(SCc2nc3sc(C(=O)O)c(C)c3c(=O)[nH]2)s1` was run?
The inhibition was 6.77%.

With `COC(=O)c1ccccc1CCC(C)=O` as the compound, how does the inhibition read?
The inhibition was -1.25%.

Which inhibition does the source give for `O=C1OC(c2cccs2)=N/C1=C/c1ccc(-c2cccc(C(=O)O)c2)o1` here?
The inhibition was 18.7% (active).

For `CCCN1C(=O)c2cc(C(=O)Nc3ccccc3OC)ccc2C1Nc1ccccc1OC` (stereo not given), which inhibition is on record?
The inhibition was -4.43%.

With `CCN(CC(=O)NCc1ccc(Cl)cc1)S(=O)(=O)c1ccc(NC(C)=O)cc1` as the compound, how does the inhibition read?
The inhibition was -2.53%.

Which inhibition does the source give for `CCCc1ccc(C(=O)NNc2cc(Cl)ccc2Cl)cc1` here?
Its inhibition is 2.48%.

With `Cc1cc(/C=N/Nc2ccc([N+](=O)[O-])cn2)c(C)n1-c1ccc(C(=O)O)cc1` as the compound, how does the inhibition read?
Its inhibition is 18.4% (active).

How did the inhibition turn out when `Cc1ccc(C2=CSC3=NS(=O)(=O)CCN23)cc1` was run?
Its inhibition is -2.55%.

How did the inhibition turn out when `Cc1cc(C)c2c(=O)n(CC(=O)NC3CCCC3)sc2n1` was run?
Its inhibition is 15% (active).

Which inhibition does the source give for `O=C1CCCC(O)=C1N=Nc1ccc(C(=O)O)cc1` here?
The inhibition was 13.3% (active).

For `CCOc1ccc(CNC(=O)CCS(=O)(=O)Cc2ccc(C)cc2)cc1OC`, which inhibition is on record?
Its inhibition is 2.73%.

Which inhibition does the source give for `CC1(c2nnc(Cc3ccccc3)o2)CC(c2ccc([N+](=O)[O-])cc2)=NO1` (stereo not given) here?
The inhibition was -2.83%.

For `CCCCCC/C(C)=C1/SC(=S)NC1=O`, which inhibition is on record?
Its inhibition is -3.54%.

How did the inhibition turn out when `CN(CC(=O)Nc1cccc(F)c1)C(=O)CCCc1cccs1` was run?
The inhibition was -1.08%.

Which inhibition does the source give for `COc1ccccc1Nc1nc(N)nc(CSCCO)n1` here?
Its inhibition is 1.91%.

`O=C(O)CSc1nc2ccccc2s1` was tested. Which inhibition did it give?
The inhibition was -6.75% and -0.54%.

`Cc1ccccc1NC(=S)N(CCN(C)C)C(C)c1ccco1` (stereo not given) was tested. Which inhibition did it give?
The inhibition was -1.1%.

How did the inhibition turn out when `N#CCC(=O)N/N=C/c1cccc(Oc2ccccc2)c1` was run?
The inhibition was 5.36%.

How did the inhibition turn out when `COC(=O)c1ccc(N=NNc2ccccc2)cc1` was run?
Its inhibition is 4.94%.

`Cc1ccc2c(c1Cl)NC(C(=O)O)C1CC(Sc3ccccc3[N+](=O)[O-])C(Cl)C21` (stereo not given) was tested. Which inhibition did it give?
The inhibition was 4.86%.

Which inhibition does the source give for `N=C1S/C(=C\c2ccco2)C(=O)N1c1ccc2c(c1)OCO2` here?
Its inhibition is 5.07%.

For `COc1cccc(C(=O)O/N=C(\N)c2ccc([N+](=O)[O-])cc2)c1`, which inhibition is on record?
The inhibition was -5.75%.

How did the inhibition turn out when `NS(=O)(=O)c1ccc(CNC(=O)NC2(c3ccccc3)CC2)cc1` was run?
The inhibition was -5.17%.

Which inhibition does the source give for `CCc1nc(SCC(=O)N2CC(=O)Nc3ccccc32)c2c(C)c(C)sc2n1` here?
Its inhibition is 14.6% (active).

With `CCOC(=O)/C(C#N)=C/Nc1cc(OC)ccc1OC` as the compound, how does the inhibition read?
Its inhibition is -9.19%.

Which inhibition does the source give for `Cc1cc(C)cc(NC(=O)C2CCCC2)c1` here?
The inhibition was 9.85%.

For `O=C(CCn1c(=O)[nH]c2ccccc2c1=O)N1CC=C(c2ccccc2)CC1`, which inhibition is on record?
The inhibition was 1.07%.

`CC1(C(=O)OCC(=O)Nc2ccc3ccccc3c2)CC1(Cl)Cl` (stereo not given) was tested. Which inhibition did it give?
The inhibition was 0.98%.

With `Cc1ccc(CN2C(=O)N/C(=C/c3ccc(-c4ccc(C(=O)O)cc4)o3)C2=O)cc1` as the compound, how does the inhibition read?
The inhibition was 4.7%.

`CCc1nc2ccccc2[nH]1` was tested. Which inhibition did it give?
Its inhibition is -1.65%.

How did the inhibition turn out when `Cc1cccc(N=Nc2cnc(N)s2)c1` was run?
The inhibition was 4.97%.

`COc1ccccc1C1=NN(C2=NN=C(N)Cc3ncnn32)C(O)(C(F)(F)F)C1` (stereo not given) was tested. Which inhibition did it give?
The inhibition was -7.53%.

For `Cc1ccc(O)c(CC(C)C)n1`, which inhibition is on record?
Its inhibition is 6.41%.

Which inhibition does the source give for `CCOc1cc(/C=N/N=C2/NC(=O)C(CC(=O)O)S2)ccc1OCc1ccc(Cl)cc1` (stereo not given) here?
The inhibition was 0.64%.

`COC(=O)c1ccc(S(=O)(=O)N2CCC(O)CC2)n1C` was tested. Which inhibition did it give?
Its inhibition is -2.92%.

With `O=C(CN1CCN(c2ccc(Cl)cc2)CC1)NCc1ccccc1` as the compound, how does the inhibition read?
The inhibition was 1.83%.

With `Cc1ccc(-n2ncc3c(=O)[nH]c(SC(C)C)nc32)cc1` as the compound, how does the inhibition read?
The inhibition was -6.03%.

For `O=C(NCc1cccs1)c1csc2c1CCCCC2`, which inhibition is on record?
The inhibition was 1.69%.

How did the inhibition turn out when `S=C=Nc1ccccn1` was run?
The inhibition was -0.05%.

Which inhibition does the source give for `CCCNC(=O)c1nnsc1S(=O)(=O)c1ccc(Cl)cc1` here?
Its inhibition is 10.7%.
